SMN2 splice up: increases expression of the SMN2 splice variant; HEK293 SMN2-luciferase splicing reporter, luminescence, 30-36 h; Potency, µM (doses to about 46.1 µM), inactives show at the top dose activity change, positive = activation, actives largely listed as activators; actives 2.8% (n = 210,000); also: % of control where 0% means no effect; nearly all actives have a fitted effect of over 55% in size
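HEK293 cells carry an SMN2 […]–luciferase reporter in which exon 7 inclusion puts luciferase in frame. Cells were plated 10-12 h before compound addition, then incubated 30-36 h at 37C. ONE-Glo luminescence was read; sodium butyrate at 4.5 mM final served as control.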
Rab9 prom act: Rab9 promoter activation; Huh7 Rab9 promoter-luciferase reporter, luminescence, 24 h; Potency, µM (highest dose often 9.22 µM), for inactives: at the highest dose activation, negative = inhibition, usual class: activators; actives 2.8% (n = 320,000); AID 485297; also: % of control where 0% means no effect; nearly all actives have a fitted effect of over 60% in size
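Stable Rab9-luc Huh7, 1500 cells/well, 2 h settle; cmpd in DMSO, 24 h, 37 °C/5% CO2; luciferase reagent 10 min RT; luminescence.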
ELG1 genotoxic: inducers of genotoxicity in HEK293T ELG1-luciferase cells; HEK293T ELG1-luciferase reporter, luminescence, 16 h; Potency, µM (highest dose often 46 µM), for inactives: top-dose activity change, positive = activation, most hits filed as activators; actives 1.3% (n = 330,000); also: % of control where 0% means no effect; nearly all actives have a fitted effect of over 60% in size
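DMSO vehicle served as control against compound-treated ELG1-luciferase HEK293T cells; exposure lasted 16 hr at 37 °C and 5% CO2, followed by ONE-Glo luminescence detection after 30 min.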
NPC1 prom act: NPC1 promoter activation; Huh7 NPC1 promoter luciferase reporter, 24 h; Potency, µM (doses to about 9.22 µM), inactives show at the highest dose activation, usual class: activators; actives 2.4% (n = 320,000); also: % of control where 0% means no effect; nearly all actives have a fitted effect of over 60% in size
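Luminescence from an NPC1 promoter-driven luciferase reporter in stably transfected Huh7 cells was measured after 24 h compound treatment at 37 °C, followed by 10 min ambient incubation with luciferase detection reagent.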
FLuc counter: counter-screen for miR-21 project: firefly luciferase inhibitors or activators | P08659 | purified FLuc, Km substrates, luminescence inhibition | AID 588342 | actives 6.9% (n = 360,000) | Potency, µM (doses to about 57.5 µM), for inactives: at the top dose activity change, negative = inhibition, usual class: inhibitors;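 also: plate controls were vehicle for no effect and reference inhibitor for full effect; nearly all actives have a fitted effect of over 55% in size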
Target sequence (P08659 whole entry, looked up): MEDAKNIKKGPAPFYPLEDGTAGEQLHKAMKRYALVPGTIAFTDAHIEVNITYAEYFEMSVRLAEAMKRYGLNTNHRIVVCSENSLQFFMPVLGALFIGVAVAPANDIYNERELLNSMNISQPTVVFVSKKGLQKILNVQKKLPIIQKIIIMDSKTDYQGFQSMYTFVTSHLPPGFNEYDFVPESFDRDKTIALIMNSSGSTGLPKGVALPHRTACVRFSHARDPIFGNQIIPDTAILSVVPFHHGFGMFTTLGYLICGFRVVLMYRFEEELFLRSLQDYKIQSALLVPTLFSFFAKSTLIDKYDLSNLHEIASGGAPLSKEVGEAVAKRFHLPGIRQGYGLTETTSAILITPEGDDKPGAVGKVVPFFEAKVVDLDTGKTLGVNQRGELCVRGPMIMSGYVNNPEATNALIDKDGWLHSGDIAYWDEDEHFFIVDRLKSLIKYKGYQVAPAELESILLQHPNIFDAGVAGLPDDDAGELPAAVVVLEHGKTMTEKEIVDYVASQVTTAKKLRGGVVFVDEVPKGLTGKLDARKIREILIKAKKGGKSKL
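Purified P. pyralis luciferase (10nM final) with 10uM D-luciferin and 10uM ATP (Km levels) in 50mM Tris acetate pH 7.5, 10mM Mg acetate, 0.01% Tween-20, 0.05% BSA; qHTS 6-point titration, ~60 µM downward; luminescence read.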
Luc counter: blocks Kinase-Glo luciferase, a counter-screen artifact; Potency, µM (series often up to 38.3 µM), for inactives: top-dose activity change, negative = inhibition, actives largely listed as inhibitors; Q27757; actives 0.28% (n = 200,000); Kinase-Glo luciferase, ATP luminescence, 8 min; also: % is scaled to controls: 0 for no effect and ±100 for the full control effect; nearly all actives have a fitted effect of over 60% in size
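Kinase-Glo luciferase light output from ATP and luciferin was measured with 10 uM ATP, within the enzyme's linear range. Buffer: 50 mM imidazole pH 7.2, 50 mM KCl, 7 mM MgCl2, 0.01% Tween 20, 0.05% BSA; luminescence read after 8 min at ambient temperature.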
The depositor's hits bear a star; ? = inconclusive; . = no result shown; [ ] = dose if it differs, or a comment. Shown are actives, neighbours in structure and some others; about 7.5% of the full set was active somewhere. Calls follow the shape of the dose curve; as a rule, active = well fitted curve in the direction sought with a large enough effect; inconclusive = small, poorly fitted or top-dose-only effect, or another doubt; inactive = no such curve, though single readings can be large; an effect the other way counts as inactive or inconclusive. Potency is read from the fitted curve at half-maximal effect.

SMILES | SMN2 splice up | Rab9 prom act | ELG1 genotoxic | NPC1 prom act | FLuc counter | Luc counter
N#Cc1c(NC(=S)NC(=O)c2ccccc2)sc2c1CCCC2 | 16% | ? | 11% | 25% | ? | -1%
O=C(c1cc(-c2ccncc2)nc2ccccc12)N1CCN(c2ncccn2)CC1 | . | . | -5% | . | . | .
NC(=O)C1CCN(c2nc(-c3ccc4ccccc4c3)cs2)CC1 | . | ? | 6% | 2µM* | 12µM* | .
CC(=O)Oc1ccc2oc(/C=C/N(C)C)c([N+](=O)[O-])c2c1 | 0% | 20% | ? | 28% | 15µM* | 0%
Cc1c(CCC(=O)O)c(=O)oc2cc(OCc3cccc(F)c3)ccc12 | . | 2% | 2% | 0% | ? | .
CC1(c2ccc(NC(=O)c3ccccc3F)cc2)CC1(Cl)Cl (stereo unspecified) | . | 2.5µM* | ? | 3.5µM* | 8.5µM* | .
Nc1c(C(=O)Nc2ccc3c(c2)OCCO3)nnn1Cc1cccc(Cl)c1 | . | ? | 12% | ? | ? | .
CCC(C(=O)NCCCN(CC)Cc1ccccc1)n1nc(C)c2sc3ccccc3c2c1=O (stereo unspecified) | . | -1% | -1%[9.26 µM] | -8% | 4% | .
Cc1nnc(NC(=O)c2ccc(Br)cc2)s1 | ? | 3.2µM* | ? | ? | 2.7µM* | -5%
CCCn1cnc2cc(NC(=O)c3ccco3)ccc21 | . | 2.8µM* | 2.9µM* | 3.5µM* | ? | .
O=Cc1ccc(OCC(=O)N2CCc3ccccc32)c(Br)c1 | . | 19% | ? | 6% | 7.6µM* | .
CC(C)(C)c1ccc(OCCC(=O)OCC(=O)NC(=O)NC2CCCC2)cc1 | . | 16% | -44% | 0% | ? | .
CC(C)(C)C(=O)Nc1ccc(C(=O)NNC(=O)c2ccccc2)cc1 | 8% | 20% | 10% | 17% | ? | -2%
Cc1ccc(NC(=O)C(=O)c2ccc(C)cc2)cc1 | . | 2.8µM* | 4.6µM* | 0.63µM* | 1.9µM* | .
Cc1ccc([N+](=O)[O-])cc1S(=O)(=O)Nc1cccc(-c2ccc(N3CCOCC3)nn2)c1 | . | ? | 9.2µM* | 20% | 3µM* | .
CCC(c1nnc(SCC(=O)Nc2ccc(NC(C)=O)cc2)n1Cc1ccccc1)N(C)C (stereo unspecified) | . | -2% | 7% | 0% | 3% | .
CNC(=S)NNc1nncc2ccccc12 | 22% | -2% | 5% | -2% | 0% | 1%
Cc1ccccc1OCC(=O)Nn1c(COc2ccccc2)nc2ccccc2c1=O | 0% | -2% | 8% | 0% | 27µM* | -4%
O=C(O)c1cccc(N/N=C/C2=C(Cl)c3cc(Cl)ccc3SC2)c1 | 0.5µM* | 0.79µM* | 0.58µM* | 0.32µM* | 1.3µM* | 2%
COc1ccc(C(=O)Nc2cccc(-c3ccc4nncn4n3)c2)cc1 | -5% | -4% | -6% | -3% | 17µM* | 1%
CSCCC(NC(=O)c1ccco1)C(=O)Nc1ccncc1 (stereo unspecified) | . | -4% | 2% | -1% | 1% | .
COc1ccc(N/N=C(/Oc2ccc([N+](=O)[O-])cc2)C(C)=O)cc1 | -9% | -1% | 6% | -6% | 1% | -2%
COCCCn1c(O)c(/C=C2\N=C(C#N)C(=Nc3ccc(C)cc3)O2)sc1=S | . | -25% | 13% | -18% | 6.7µM* | .
O=C(O)CSc1nc2ccccc2s1 | . | 0% | 1% | -2% | -16% | .
CC(=O)c1c(C)[nH]c(C(=O)OCC(=O)Nc2ccccc2Cl)c1C | . | -9% | -1% | -5% | -11% | 0%
SMILES | SMN2 splice up | Rab9 prom act | ELG1 genotoxic | NPC1 prom act | FLuc counter | Luc counter
O=C1NC(=Nc2ccccc2)S/C1=C/c1cccnc1 | -14% | 3% | 14% | -4% | ? | -1%
COc1cccc(C(=O)Nc2cccc(OC(C)=O)c2)c1 | 11µM* | ? | 6% | ? | ? | -27%
CC(=O)Nc1ccc(OCc2ccc3c(c2)OCO3)cc1 | . | 1.6µM* | ? | 0.63µM* | 17µM* | .
O=C1C=CC2(OCCCO2)C(Br)=C1CO | 6% | . | . | . | . | -1%
COc1cc(-c2nnc(SCc3c(F)cccc3Cl)o2)cc(OC)c1OC | 4% | 0% | 1% | -2% | 0% | -3%
O=C(Nc1ccc(Br)cc1)c1ccc(N2C(=O)C3CC=C(Cl)CC3C2=O)cc1 (stereo unspecified) | -15% | -6% | 0% | -1% | 4% | -2%
CC1CC1C(=O)Nc1nc(-c2ccccc2)cs1 (stereo unspecified) | -7% | ? | ? | 21% | 24µM* | -3%
O=C(Nc1ccc2c(c1)CCC2)Nc1ccccc1Cl | . | 1.8µM* | 2.3µM* | 1.4µM* | 1.5µM* | .
COc1ccc(C(=O)N2CCC3(CCCN(C(=O)NC(C)C)C3)CC2)cc1 | -5% | . | . | . | . | -5%
Cc1ccc2nc(/C(C#N)=N/O)[nH]c2c1 | 5% | -9% | -4% | 8% | 13µM* | 0%
Cc1cc(OCC(=O)N(C)Cc2ccccc2)ccc1Br | . | ? | 8% | ? | 17µM* | .
Cc1ccc(NC(=O)c2ccc3nc[nH]c3c2)c(O)c1 | 13µM* | ? | ? | 3.2µM* | 19µM* | -4%
CCN(CC)C(=O)c1[nH]cnc1C(=O)NCc1ccccc1 | . | . | 1% | . | . | .
O=C(O)c1ccccc1CSc1nnc2c(n1)[nH]c1ccccc12 | . | -4% | 0% | 15% | 21µM* | .
COc1ccc(NC(=O)c2cc3ccccc3cc2OC)cc1 | . | 29% | ? | ? | 3.4µM* | .
Cc1ccc2occ(/C=C/C(=O)c3ccccc3O)c(=O)c2c1 | 8% | 12% | 7% | ? | ? | -7%
COc1ccc(-c2nnc(SCC(C)C)o2)cc1 | . | 0.63µM* | ? | 1µM* | 1.5µM* | .

Assay outcomes: PubChem BioAssay, National Center for Advancing Translational Sciences (NCATS)
